The results in this text go back to PubChem BioAssay (EPA / NIEHS).

Each structure is given as a SMILES string. The source made the active and inactive calls. How the source made its calls: active means hit-call score of the fitted dose curve at least 0.9, where 1 is the maximum; inactive means score below 0.9.

Usually AC50 stands for the concentration giving half of the maximal activity seen.

Assay [1] is described as follows: ATG_GLI_CIS: Attagene CIS-FACTORIAL HepG2 Assay for human Zinc Finger Protein GLI1 (AID 2282945). Conditions: HepG2, Attagene cis-factorial reporter mRNA, GLI element; actives raise or lower the signal. A digest of the protocol:
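Bidirectional curve fits relative to DMSO, using reporter mRNA levels from RT-PCR plus capillary electrophoresis. Cells were HepG2 transiently carrying cis-regulated reporter constructs, harvested 24 h after dosing.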

For assay [2], the target named is Bile acid receptor (Homo sapiens) (UniProt Q96RI1). Nature of the assay: ATG_IR1_CIS: Attagene CIS-FACTORIAL HepG2 Assay for human Nuclear Receptor Subfamily 1 Group H Member 4 (NR1H4), IR1 submotif (AID 2282946). Conditions: IR1 reporter transcription, actives raise or lower the signal. The gist of the method:
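Cells (human HepG2) carry transiently transfected cis-promoter reporter transcription units. Compounds are incubated 24 h, total RNA is reverse-transcribed and amplified, and labelled fragments are resolved by capillary electrophoresis. Curves use DMSO as baseline.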

Assay [3] can be described thus: ATG_GRE_CIS: Attagene CIS-FACTORIAL HepG2 Assay for human Glucocorticoid Response Elements (GRE) (AID 2282947). As to conditions: HepG2 GRE cis-reporter, Attagene multiplex mRNA; actives raise or lower the signal. A digest of the protocol:
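Transient MRTU transfection of human HepG2 liver cells; cis-regulated reporters report endogenous factors. 24 h dosing → RNA isolation → RT-PCR → 6-FAM primer extension → HpaI cut → CE fragment analysis. Bidirectional fit, DMSO negative control.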

A short description of assay [4]: ATG_ISRE_CIS: Attagene CIS-FACTORIAL HepG2 Assay for human Interferon Regulatory Factor 1 (IRF1) binding to an Interferon-Stimulated Response Element (ISRE) (AID 2282948). Conditions: HepG2 ISRE cis-reporter (Attagene), mRNA transcription readout; actives raise or lower the signal. A digest of the protocol: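 Quantitation relies on labelled RT-PCR fragments separated by capillary electrophoresis. Human HepG2 cells bearing cis-promoter reporter constructs were treated 24 h; DMSO served as baseline for bidirectional fitting.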

Assay [5] is described as follows: ATG_M_32_CIS: Attagene CIS-FACTORIAL HepG2 Assay for M32 Transcription Factor (Internal Marker) (AID 2282949).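 Further: background control marker of the multiplexed CIS panel rather than a real target.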 As to conditions: HepG2 Attagene cis-factorial M32 reporter, mRNA; actives raise or lower the signal. A digest of the protocol:
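Fluorescent capillary electrophoresis peaks of HpaI-digested, FAM-labelled RT-PCR reporter products give the signal. Source: transiently transfected human liver HepG2 cells, 24 h after chemical dosing; bidirectional fitting against DMSO.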

Assay [6] in a line: ATG_M_06_CIS: Attagene CIS-FACTORIAL HepG2 Assay for M06 Transcription Factor (Internal Marker) (AID 2282950). Conditions: HepG2 Attagene CIS-FACTORIAL M06 internal marker reporter; actives raise or lower the signal. A digest of the protocol:
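Serves as a background control readout. Transfected HepG2 exposed to compounds for 24 h, then reporter transcripts quantified by fluorescent RT-PCR and capillary electrophoresis. Both directions fitted against DMSO baseline.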

Assay [7] addresses Hypoxia-inducible factor 1-alpha (Homo sapiens) (UniProt Q16665). Nature of the assay: ATG_HIF1a_CIS: Attagene CIS-FACTORIAL HepG2 Assay for human Hypoxia Inducible Factor 1 (HIF1A) (AID 2282951). As to conditions: HepG2 Attagene cis-factorial HIF1a reporter transcription; actives raise or lower the signal. The gist of the method:
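Endogenous-TF cis reporter readout, human HepG2 cells, 24 h incubation; mRNA detected via RT-PCR and capillary electrophoresis fluorescence; DMSO-normalised bidirectional fitting.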

In assay [8] the target is Heat shock factor protein 1 (Homo sapiens) (UniProt Q00613). Briefly: ATG_HSE_CIS: Attagene CIS-FACTORIAL HepG2 Assay for human Heat Shock Transcription Factor 1 (HSE) (AID 2282953). Conditions: HepG2 HSE cis-reporter, Attagene RNA transcription; actives raise or lower the signal. A digest of the protocol:
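Endogenous transcription factor activity in transiently transfected HepG2, read as reporter mRNA by RT-PCR with fluorescent capillary electrophoresis after 24 h. Gain or loss of signal fitted versus DMSO baseline.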

A short description of assay [9]: ATG_MRE_CIS: Attagene CIS-FACTORIAL HepG2 Assay for human Metal Responsive Element (MRE) (AID 2282954). As to conditions: HepG2 MRE cis-reporter transcription, Attagene multiplex; actives raise or lower the signal. The gist of the method: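 Transient MRTU transfection of HepG2 (FuGene 6); 24 h dosing; total RNA → oligo(dT) RT, PCR, 6-FAM primer extension, HpaI cut, CE. Bidirectional fit vs DMSO.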

Assay [10] can be described thus: ATG_PBREM_CIS: Attagene CIS-FACTORIAL HepG2 Assay for human Phenobarbital-responsive Enhancer Module (PBREM) (AID 2282955). Conditions: HepG2 PBREM cis-reporter, Attagene multiplexed transcription; actives raise or lower the signal. A digest of the protocol:
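Readout: reporter mRNA, fluorescent RT-PCR fragments separated by capillary electrophoresis. System: HepG2 transiently transfected with cis-regulated reporter units. Exposure: 24 h. Analysis: bidirectional, DMSO baseline.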

For assay [11], the target named is Paired box protein Pax-6 (Homo sapiens) (UniProt P26367). Nature of the assay: ATG_Pax6_CIS: Attagene CIS-FACTORIAL HepG2 Assay for human Paired Box 6 (PAX6) (AID 2282956). As to conditions: HepG2 CIS-FACTORIAL PAX6 reporter transcription, RNA readout; actives raise or lower the signal. The gist of the method: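 After twenty-four hours of chemical exposure, transfected HepG2 cells are harvested for RNA. Cis-promoter reporter transcripts are amplified, fluorescently labelled and sized by capillary electrophoresis, with gain and loss of signal scored against DMSO.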

Assay [12] is described as follows: ATG_PXRE_CIS: Attagene CIS-FACTORIAL HepG2 Assay for human Pregnane X Receptor Element (PXRE) (AID 2282957). As to conditions: HepG2 Attagene CIS-FACTORIAL PXRE reporter, mRNA; actives raise or lower the signal. The gist of the method: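 Transiently transfected HepG2 cells were dosed and incubated for 24 h. RNA was then isolated, DNase-treated, reverse-transcribed and reporter sequences amplified. Labeled, HpaI-digested fragments were quantified by capillary electrophoresis against DMSO.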

A short description of assay [13]: ATG_PPRE_CIS: Attagene CIS-FACTORIAL HepG2 Assay for human Peroxisome Proliferator-activated Response Element (PPRE) (AID 2282958). As to conditions: HepG2 PPRE cis-element reporter, Attagene transcription factor profiling; actives raise or lower the signal. The gist of the method:
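After human HepG2 hepatoma cells were transiently transfected with cis-promoter reporter constructs, they were exposed to test chemicals for 24 hours. Reporter RNA was then reverse-transcribed, PCR-amplified, FAM-labeled, HpaI-digested and quantified by capillary electrophoresis.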

The nature of assay [14]: ATG_Sox_CIS: Attagene CIS-FACTORIAL HepG2 Assay for human SRY-box transcription factor (SOX) (AID 2282960). As to conditions: HepG2 Attagene cis-factorial SOX reporter, mRNA; actives raise or lower the signal. A digest of the protocol: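 Using transiently transfected HepG2 cells, reporter transcription driven by cis elements was assessed 24 h after dosing. Signal was fluorescence of capillary-separated RT-PCR products, with DMSO defining baseline activity.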

Assay [15] concerns the target Transcription factor Sp1 (Homo sapiens) (UniProt P08047). Nature of the assay: ATG_Sp1_CIS: Attagene CIS-FACTORIAL HepG2 Assay for human Specificity Protein 1 (Sp1) (AID 2282961). As to conditions: HepG2 Sp1 cis-reporter transcription, actives raise or lower the signal. A digest of the protocol: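 After transient transfection of HepG2 cells with cis-promoter reporter units and 24 h chemical treatment, reporter transcripts were quantified by RT-PCR and capillary electrophoresis fluorescence. Gain- and loss-of-signal fitted against DMSO.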

Assay [16] addresses Signal transducer and activator of transcription 3 (Homo sapiens) (UniProt P40763). Nature of the assay: ATG_STAT3_CIS: Attagene CIS-FACTORIAL HepG2 Assay for human Signal Transducer and Activator of Transcription 3 (STAT3) (AID 2282963). As to conditions: HepG2, Attagene cis-factorial STAT3 reporter transcription; actives raise or lower the signal. The gist of the method: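 Endogenous STAT3-responsive cis-element activity was read in transiently transfected HepG2 cells after 24 h treatment. Reporter transcripts were quantified via RT-PCR and capillary electrophoresis, with DMSO as negative control and bidirectional curve fitting.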

The nature of assay [17]: ATG_TA_CIS: Attagene CIS-FACTORIAL HepG2 Assay for human TA Basal Promoter (AID 2282964). Conditions: HepG2 Attagene CIS-factorial TA basal promoter reporter; actives raise or lower the signal. A digest of the protocol:
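Background-control readout: TA basal promoter reporter mRNA, fitted in both directions relative to DMSO. Measured by RT-PCR and capillary electrophoresis 24 hours after treating HepG2 human liver cells transiently carrying multiplexed cis-regulated reporter constructs.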

The target of assay [18] is Hepatocyte nuclear factor 6 (Homo sapiens) (UniProt Q9UBC0). Briefly: ATG_HNF6_CIS: Attagene CIS-FACTORIAL HepG2 Assay for human Hepatocyte Nuclear Factor 6 (HNF6) (AID 2282952). As to conditions: HepG2 Attagene cis-factorial HNF6 reporter transcription; actives raise or lower the signal. A digest of the protocol: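 Reporter mRNA induction or loss in HepG2 after 24 h exposure; transient cis-MRTU transfection; fragments quantified by capillary electrophoresis; bidirectional analysis, DMSO as negative control.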

A short description of assay [19]: ATG_RORE_CIS: Attagene CIS-FACTORIAL HepG2 Assay for human RAR-related Orphan Receptor Element (RORE) (AID 2282959). As to conditions: HepG2 Attagene cis-factorial RORE reporter, mRNA; actives raise or lower the signal. A digest of the protocol: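 Measured here: transcript induction of a cis-regulated reporter in HepG2 cells transiently transfected via FuGene 6. After 24 h, RNA was processed by RT-PCR and fluorescent capillary electrophoresis; DMSO defined baseline activity.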

Assay [20] can be described thus: ATG_SREBP_CIS: Attagene CIS-FACTORIAL HepG2 Assay for human Sterol Regulatory Element Binding (SREBP) (AID 2282962). Conditions: HepG2 Attagene cis-factorial SREBP reporter, mRNA; actives raise or lower the signal. A digest of the protocol:
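Twenty-four hours after chemical dosing of transfected HepG2 cultures, reporter RNA was converted to cDNA, amplified, end-labelled with 6-FAM and resolved by capillary electrophoresis. Responses were fitted relative to DMSO.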

Paired box protein Pax-6 (Homo sapiens), sequence (P26367 whole entry, looked up): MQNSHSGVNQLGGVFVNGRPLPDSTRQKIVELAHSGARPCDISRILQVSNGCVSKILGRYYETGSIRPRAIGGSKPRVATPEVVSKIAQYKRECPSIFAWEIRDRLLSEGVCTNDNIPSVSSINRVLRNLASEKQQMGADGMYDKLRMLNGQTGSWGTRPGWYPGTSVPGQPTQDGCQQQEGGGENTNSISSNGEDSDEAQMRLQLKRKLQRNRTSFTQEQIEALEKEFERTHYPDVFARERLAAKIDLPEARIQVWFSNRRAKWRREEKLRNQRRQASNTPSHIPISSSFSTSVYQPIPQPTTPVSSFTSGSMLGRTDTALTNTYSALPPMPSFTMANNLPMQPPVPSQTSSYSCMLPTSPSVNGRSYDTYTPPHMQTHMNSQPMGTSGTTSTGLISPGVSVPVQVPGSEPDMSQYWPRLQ
Transcription factor Sp1 (Homo sapiens), sequence (P08047 whole entry, looked up): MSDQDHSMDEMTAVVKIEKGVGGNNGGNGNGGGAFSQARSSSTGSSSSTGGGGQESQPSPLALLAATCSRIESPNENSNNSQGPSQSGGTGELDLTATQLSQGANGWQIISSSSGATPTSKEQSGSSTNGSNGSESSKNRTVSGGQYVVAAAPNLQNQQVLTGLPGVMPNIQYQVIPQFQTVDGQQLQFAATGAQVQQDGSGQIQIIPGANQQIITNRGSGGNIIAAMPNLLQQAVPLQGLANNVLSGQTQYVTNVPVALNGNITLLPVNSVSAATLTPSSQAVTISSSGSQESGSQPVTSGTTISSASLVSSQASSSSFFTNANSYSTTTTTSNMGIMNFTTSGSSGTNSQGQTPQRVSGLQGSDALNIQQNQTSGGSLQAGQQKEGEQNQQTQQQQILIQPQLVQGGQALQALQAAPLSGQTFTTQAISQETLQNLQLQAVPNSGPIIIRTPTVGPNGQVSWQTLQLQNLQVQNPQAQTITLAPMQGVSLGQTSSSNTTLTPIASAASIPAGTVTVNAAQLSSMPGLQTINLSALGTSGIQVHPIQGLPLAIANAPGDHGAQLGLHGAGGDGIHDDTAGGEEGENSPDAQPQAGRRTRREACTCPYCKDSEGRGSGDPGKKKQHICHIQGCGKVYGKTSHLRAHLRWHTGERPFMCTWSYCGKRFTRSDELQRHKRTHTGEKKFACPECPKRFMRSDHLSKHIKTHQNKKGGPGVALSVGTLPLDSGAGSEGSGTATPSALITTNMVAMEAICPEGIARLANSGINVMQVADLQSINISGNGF
Hypoxia-inducible factor 1-alpha (Homo sapiens), sequence (Q16665 whole entry, looked up): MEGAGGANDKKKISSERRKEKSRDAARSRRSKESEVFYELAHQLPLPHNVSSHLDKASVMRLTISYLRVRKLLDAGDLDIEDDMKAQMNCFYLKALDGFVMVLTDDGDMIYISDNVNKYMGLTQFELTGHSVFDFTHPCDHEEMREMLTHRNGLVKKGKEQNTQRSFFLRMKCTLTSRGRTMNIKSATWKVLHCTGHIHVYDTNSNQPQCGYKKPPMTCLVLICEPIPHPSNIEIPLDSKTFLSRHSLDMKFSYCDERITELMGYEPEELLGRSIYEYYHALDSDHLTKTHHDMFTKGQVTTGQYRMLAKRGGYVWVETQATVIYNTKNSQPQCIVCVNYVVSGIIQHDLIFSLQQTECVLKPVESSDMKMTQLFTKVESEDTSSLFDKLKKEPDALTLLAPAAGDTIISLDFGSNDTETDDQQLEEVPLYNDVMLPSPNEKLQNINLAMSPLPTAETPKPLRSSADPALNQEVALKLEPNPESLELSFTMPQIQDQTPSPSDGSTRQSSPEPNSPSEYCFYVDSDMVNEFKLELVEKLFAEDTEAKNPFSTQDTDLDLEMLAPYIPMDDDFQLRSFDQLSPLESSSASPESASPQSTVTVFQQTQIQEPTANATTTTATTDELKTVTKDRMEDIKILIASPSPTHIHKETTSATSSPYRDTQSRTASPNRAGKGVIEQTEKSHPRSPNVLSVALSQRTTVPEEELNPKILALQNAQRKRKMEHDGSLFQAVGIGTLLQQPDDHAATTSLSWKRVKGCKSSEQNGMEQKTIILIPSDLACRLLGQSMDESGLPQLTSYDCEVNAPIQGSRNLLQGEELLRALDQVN
Signal transducer and activator of transcription 3 (Homo sapiens), sequence (P40763 whole entry, looked up): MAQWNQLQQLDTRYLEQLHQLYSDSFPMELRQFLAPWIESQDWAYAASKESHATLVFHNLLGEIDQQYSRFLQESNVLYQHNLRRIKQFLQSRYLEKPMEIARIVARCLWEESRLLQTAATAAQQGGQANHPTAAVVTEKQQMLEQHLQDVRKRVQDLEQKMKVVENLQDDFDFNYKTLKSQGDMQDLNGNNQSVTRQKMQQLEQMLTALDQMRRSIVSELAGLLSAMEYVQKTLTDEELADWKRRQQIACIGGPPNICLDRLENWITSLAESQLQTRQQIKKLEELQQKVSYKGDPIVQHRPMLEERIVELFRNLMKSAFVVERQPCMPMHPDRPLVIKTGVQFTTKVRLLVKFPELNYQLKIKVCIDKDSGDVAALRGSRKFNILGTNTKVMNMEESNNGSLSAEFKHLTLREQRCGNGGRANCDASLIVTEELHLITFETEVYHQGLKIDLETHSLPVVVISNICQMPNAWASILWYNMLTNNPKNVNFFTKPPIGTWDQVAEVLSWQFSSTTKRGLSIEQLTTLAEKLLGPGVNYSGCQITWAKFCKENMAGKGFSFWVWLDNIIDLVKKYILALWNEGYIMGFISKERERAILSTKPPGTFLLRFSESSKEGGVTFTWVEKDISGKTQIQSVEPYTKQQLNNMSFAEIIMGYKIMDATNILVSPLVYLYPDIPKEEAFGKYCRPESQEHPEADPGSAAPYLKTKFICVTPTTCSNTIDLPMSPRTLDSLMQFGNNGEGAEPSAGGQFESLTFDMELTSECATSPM
Hepatocyte nuclear factor 6 (Homo sapiens), sequence (Q9UBC0 whole entry, looked up, the tested form may be a part): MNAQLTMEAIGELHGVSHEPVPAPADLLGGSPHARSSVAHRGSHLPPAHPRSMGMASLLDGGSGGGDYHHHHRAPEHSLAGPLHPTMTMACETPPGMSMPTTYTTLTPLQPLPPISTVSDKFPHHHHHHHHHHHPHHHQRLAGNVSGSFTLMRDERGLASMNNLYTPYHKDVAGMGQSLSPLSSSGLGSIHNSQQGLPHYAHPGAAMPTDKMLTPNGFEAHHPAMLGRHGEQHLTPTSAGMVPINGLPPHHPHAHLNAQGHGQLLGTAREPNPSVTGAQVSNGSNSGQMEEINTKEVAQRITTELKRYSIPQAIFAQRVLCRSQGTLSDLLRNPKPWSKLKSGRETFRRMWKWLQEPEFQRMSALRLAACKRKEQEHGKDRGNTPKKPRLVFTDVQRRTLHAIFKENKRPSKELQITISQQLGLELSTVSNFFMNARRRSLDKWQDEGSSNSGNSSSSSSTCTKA
Bile acid receptor (Homo sapiens), sequence (Q96RI1 whole entry, looked up, the tested form may be a part): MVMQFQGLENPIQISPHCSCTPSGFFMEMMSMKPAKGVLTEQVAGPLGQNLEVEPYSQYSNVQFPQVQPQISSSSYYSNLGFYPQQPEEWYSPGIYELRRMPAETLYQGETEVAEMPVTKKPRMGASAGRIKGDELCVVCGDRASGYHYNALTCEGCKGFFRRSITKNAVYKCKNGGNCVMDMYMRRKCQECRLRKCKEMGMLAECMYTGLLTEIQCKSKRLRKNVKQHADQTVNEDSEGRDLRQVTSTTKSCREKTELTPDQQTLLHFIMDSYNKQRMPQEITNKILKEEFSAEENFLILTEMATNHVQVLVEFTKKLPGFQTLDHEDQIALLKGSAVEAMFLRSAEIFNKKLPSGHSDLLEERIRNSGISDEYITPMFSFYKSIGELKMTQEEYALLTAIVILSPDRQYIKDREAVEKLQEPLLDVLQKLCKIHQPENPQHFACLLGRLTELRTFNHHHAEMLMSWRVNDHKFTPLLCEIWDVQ
Heat shock factor protein 1 (Homo sapiens), sequence (Q00613 whole entry, looked up): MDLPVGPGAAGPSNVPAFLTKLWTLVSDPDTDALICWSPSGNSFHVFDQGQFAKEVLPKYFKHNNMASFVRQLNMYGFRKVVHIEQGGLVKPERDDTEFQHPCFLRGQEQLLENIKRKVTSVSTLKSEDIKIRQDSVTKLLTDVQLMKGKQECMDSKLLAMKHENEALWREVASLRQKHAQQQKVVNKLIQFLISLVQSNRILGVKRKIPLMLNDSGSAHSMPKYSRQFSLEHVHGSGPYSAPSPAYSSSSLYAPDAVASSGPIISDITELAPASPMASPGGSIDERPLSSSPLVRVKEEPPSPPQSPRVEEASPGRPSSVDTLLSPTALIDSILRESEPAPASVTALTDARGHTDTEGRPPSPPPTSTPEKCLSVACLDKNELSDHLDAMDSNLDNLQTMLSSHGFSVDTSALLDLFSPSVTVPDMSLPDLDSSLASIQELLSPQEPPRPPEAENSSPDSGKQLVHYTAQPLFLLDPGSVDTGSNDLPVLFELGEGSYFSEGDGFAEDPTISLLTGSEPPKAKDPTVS

In the case of `CCCCNc1ccccc1`, the compound was called inactive in [1], in [2], in assay [3], in assay [4], in [5] and in assay [6]. For the same compound, the call in assay [7], in [8], in [9], in assay [10], in [11] and in assay [13] was inactive. The outcome in [14], in [15], in assay [16] and in [17] was inactive. Further, in assay [12], the concentration at half-maximal activity (AC50) was 100 µM (active).

Consider `C(=C(c1ccccc1)c1ccccc1)c1ccccc1`, for which the compound was classed as inactive in assay [1], in assay [2], in [3], in assay [4], in [5] and in assay [6]. In addition, the compound was called inactive in assay [7], in assay [18], in assay [9], in assay [10], in assay [11] and in assay [13]. The outcome in [19], in assay [14], in [15], in assay [20], in assay [16] and in [17] was inactive. In addition, the AC50 in [12] was 4.4 µM (active).

As to `Nc1cc(Cl)c(N)c(Cl)c1`, the outcome in assay [1], in [2], in [3], in [4], in assay [5] and in assay [6] was inactive. For the same compound, the call in [7], in [18], in assay [9], in assay [10], in assay [11] and in assay [13] was inactive. Moreover, the result in assay [19], in assay [14], in assay [15], in assay [20], in assay [16] and in [17] was inactive. Further, the AC50 in assay [12] is 37 µM (active).

`CCCCCCCCCCCCCCCC[N+](C)(C)Cc1ccccc1`: the call in assay [1], in assay [3], in [5], in assay [6], in assay [7] and in assay [18] was inactive. The result in [9], in [10], in assay [11], in assay [12], in assay [13] and in assay [14] was inactive. Besides, the compound was classed as inactive in assay [16] and in [17]. For the same compound, the concentration at half-maximal activity (AC50) in assay [2] was 10.2 µM (active); in [4] it was 47.6 µM (active); in [8], 24.5 µM (active); in assay [15] it was 132 µM (active).
